We go through three molecules from PubChem BioAssay (EPA / NIEHS).

The target of assay [1] is Bile acid receptor (Homo sapiens) (UniProt Q96RI1). Description: ATG_IR1_CIS: Attagene CIS-FACTORIAL HepG2 Assay for human Nuclear Receptor Subfamily 1 Group H Member 4 (NR1H4), IR1 submotif (AID 2282946). To be noted: IR1 reporter transcription, actives raise or lower the signal. The method in brief:
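Readout: reporter transcript levels by RT-PCR with fluorescent capillary electrophoresis, from HepG2 cells transiently transfected with multiplexed cis-regulated reporters and dosed 24 h. Gain- or loss-of-signal fitted versus DMSO negative control.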

Assay [2] can be described thus: ATG_GRE_CIS: Attagene CIS-FACTORIAL HepG2 Assay for human Glucocorticoid Response Elements (GRE) (AID 2282947). To be noted: HepG2 GRE cis-reporter, Attagene multiplex mRNA; actives raise or lower the signal. The method in brief:
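Cells (HepG2) bearing transfected cis-promoter reporter transcription units were treated with chemical for 24 hours. Reporter mRNA was measured via RT-PCR with capillary electrophoresis, and activity was fitted in both directions relative to DMSO.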

The nature of assay [3]: ATG_ISRE_CIS: Attagene CIS-FACTORIAL HepG2 Assay for human Interferon Regulatory Factor 1 (IRF1) binding to an Interferon-Stimulated Response Element (ISRE) (AID 2282948). To be noted: HepG2 ISRE cis-reporter (Attagene), mRNA transcription readout; actives raise or lower the signal. Put shortly: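 Multiplexed mRNA reporter readout in human liver HepG2 cells: cis-element-driven reporters transfected, compound added for 24 h, transcripts amplified, fluorescently labelled and sized by capillary electrophoresis; curve fitting bidirectional against DMSO.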

The nature of assay [4]: ATG_M_32_CIS: Attagene CIS-FACTORIAL HepG2 Assay for M32 Transcription Factor (Internal Marker) (AID 2282949).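 Note: background control marker of the multiplexed CIS panel rather than a real target.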 Particulars: HepG2 Attagene cis-factorial M32 reporter, mRNA; actives raise or lower the signal. Put shortly:
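HepG2 human liver cells transiently transfected with cis-promoter-driven multiple reporter transcription units, dosed 24 h. Reporter mRNA quantified by RT-PCR, FAM-labelled primer extension, HpaI digest and capillary electrophoresis; bidirectional fit versus DMSO baseline.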

Assay [5] can be described thus: ATG_M_06_CIS: Attagene CIS-FACTORIAL HepG2 Assay for M06 Transcription Factor (Internal Marker) (AID 2282950). Particulars: HepG2 Attagene CIS-FACTORIAL M06 internal marker reporter; actives raise or lower the signal. Put shortly: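 Fluorescence-labelled RT-PCR products from cis-promoter reporter units, cut with HpaI and resolved by capillary electrophoresis, give the signal. Cells are human HepG2, dosed for 24 h. Serves as background control, fitted relative to DMSO.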

For assay [6], the target named is Hepatocyte nuclear factor 6 (Homo sapiens) (UniProt Q9UBC0). The assay is described as follows: ATG_HNF6_CIS: Attagene CIS-FACTORIAL HepG2 Assay for human Hepatocyte Nuclear Factor 6 (HNF6) (AID 2282952). Particulars: HepG2 Attagene cis-factorial HNF6 reporter transcription; actives raise or lower the signal. Put shortly: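 Twenty-four-hour chemical treatment of reporter-transfected HepG2 cells precedes RNA isolation, DNase-treated reverse transcription and PCR of reporter sequences. Labelled fragments are sized by capillary electrophoresis and fitted bidirectionally versus DMSO.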

The target in assay [7] is Heat shock factor protein 1 (Homo sapiens) (UniProt Q00613). The assay is described as follows: ATG_HSE_CIS: Attagene CIS-FACTORIAL HepG2 Assay for human Heat Shock Transcription Factor 1 (HSE) (AID 2282953). Particulars: HepG2 HSE cis-reporter, Attagene RNA transcription; actives raise or lower the signal. Put shortly:
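After a 24 h incubation with test chemical, transfected HepG2 cells were harvested for RNA; reporter transcripts were measured by RT-PCR and capillary electrophoresis. Values reflect gain or loss of signal relative to DMSO.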

Assay [8] in a line: ATG_MRE_CIS: Attagene CIS-FACTORIAL HepG2 Assay for human Metal Responsive Element (MRE) (AID 2282954). Particulars: HepG2 MRE cis-reporter transcription, Attagene multiplex; actives raise or lower the signal. Put shortly: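 Cells were transfected with cis-promoter reporter transcription units, then dosed for 24 h. RNA was reverse-transcribed, amplified, fluorescently labelled and resolved by capillary electrophoresis, and activity was fitted in both directions relative to DMSO.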

Assay [9] is described as follows: ATG_PBREM_CIS: Attagene CIS-FACTORIAL HepG2 Assay for human Phenobarbital-responsive Enhancer Module (PBREM) (AID 2282955). To be noted: HepG2 PBREM cis-reporter, Attagene multiplexed transcription; actives raise or lower the signal. Put shortly:
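Fluorescence of labelled reporter cDNA fragments, resolved by capillary electrophoresis, gives mRNA induction in transfected HepG2 cells treated for 24 h; DMSO serves as negative control and baseline.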

The target of assay [10] is Paired box protein Pax-6 (Homo sapiens) (UniProt P26367). Description: ATG_Pax6_CIS: Attagene CIS-FACTORIAL HepG2 Assay for human Paired Box 6 (PAX6) (AID 2282956). To be noted: HepG2 CIS-FACTORIAL PAX6 reporter transcription, RNA readout; actives raise or lower the signal. Put shortly: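 Fluorescent RT-PCR products separated by capillary electrophoresis report PAX6-linked promoter mRNA in HepG2 cells 24 h post-dose. Curves fitted bidirectionally, DMSO as negative control.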

Assay [11] is described as follows: ATG_PXRE_CIS: Attagene CIS-FACTORIAL HepG2 Assay for human Pregnane X Receptor Element (PXRE) (AID 2282957). To be noted: HepG2 Attagene CIS-FACTORIAL PXRE reporter, mRNA; actives raise or lower the signal. Put shortly:
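Bidirectional activity, baselined to DMSO, derived from reporter mRNA fluorescence (RT-PCR plus capillary electrophoresis) in HepG2 cells bearing cis-promoter reporter units, 24 h exposure.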

The nature of assay [12]: ATG_PPRE_CIS: Attagene CIS-FACTORIAL HepG2 Assay for human Peroxisome Proliferator-activated Response Element (PPRE) (AID 2282958). Particulars: HepG2 PPRE cis-element reporter, Attagene transcription factor profiling; actives raise or lower the signal. The method in brief:
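Cells are first transfected transiently with the multiplexed reporter library, then dosed for 24 h. Total RNA is reverse-transcribed, amplified, fluorescently end-labeled and HpaI-cut before capillary electrophoresis; activity is fitted bidirectionally against DMSO controls.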

A short description of assay [13]: ATG_RORE_CIS: Attagene CIS-FACTORIAL HepG2 Assay for human RAR-related Orphan Receptor Element (RORE) (AID 2282959). To be noted: HepG2 Attagene cis-factorial RORE reporter, mRNA; actives raise or lower the signal. Put shortly: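 Cells were HepG2 carrying transfected cis-regulated reporter constructs, dosed for 24 hours. Total RNA was reverse-transcribed and reporter cDNA amplified, fluorescently labeled and sized by capillary electrophoresis. Activity was fitted bidirectionally relative to DMSO.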

Assay [14] can be described thus: ATG_Sox_CIS: Attagene CIS-FACTORIAL HepG2 Assay for human SRY-box transcription factor (SOX) (AID 2282960). Particulars: HepG2 Attagene cis-factorial SOX reporter, mRNA; actives raise or lower the signal. Put shortly: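 Transient MRTU transfection of HepG2; 24 h compound incubation; TriZol RNA, oligo(dT) RT, PCR, 6-FAM primer extension, HpaI cut, CE. Bidirectional fit, DMSO = baseline.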

Assay [15] deals with Transcription factor Sp1 (Homo sapiens) (UniProt P08047). Description: ATG_Sp1_CIS: Attagene CIS-FACTORIAL HepG2 Assay for human Specificity Protein 1 (Sp1) (AID 2282961). Particulars: HepG2 Sp1 cis-reporter transcription, actives raise or lower the signal. The method in brief:
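Endogenous Sp1 activity was gauged in human liver HepG2 cells bearing transfected reporter units under a cis-regulating promoter. After 24 h dosing, reporter mRNA was quantified by RT-PCR with capillary electrophoresis, and activity fitted bidirectionally versus DMSO.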

Assay [16] in a line: ATG_SREBP_CIS: Attagene CIS-FACTORIAL HepG2 Assay for human Sterol Regulatory Element Binding (SREBP) (AID 2282962). Particulars: HepG2 Attagene cis-factorial SREBP reporter, mRNA; actives raise or lower the signal. The method in brief:
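Endogenous factor activity is measured in HepG2 through multiplexed reporter units under cis-element control. Following a 24 h incubation, reporter transcripts are reverse-transcribed, PCR-amplified and sized by capillary electrophoresis; activity is fitted in both directions relative to DMSO.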

Assay [17] concerns the target Signal transducer and activator of transcription 3 (Homo sapiens) (UniProt P40763). The assay is described as follows: ATG_STAT3_CIS: Attagene CIS-FACTORIAL HepG2 Assay for human Signal Transducer and Activator of Transcription 3 (STAT3) (AID 2282963). Particulars: HepG2, Attagene cis-factorial STAT3 reporter transcription; actives raise or lower the signal. The method in brief: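 HepG2, MRTU-transfected, 24 h dosing. RNA → RT → PCR → FAM label → HpaI → CE. Bidirectional fit vs DMSO.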

Assay [18] is described as follows: ATG_TCF_b_cat_CIS: Attagene CIS-FACTORIAL HepG2 Assay for human T-Cell-Factor with beta-catenin (TCF/b-cat) (AID 2282965). Particulars: HepG2 TCF/beta-catenin cis-reporter transcription, actives raise or lower the signal. Put shortly: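 Using capillary electrophoresis as the read-out, labelled reporter cDNA fragments from transiently transfected HepG2 were sized and quantified. Exposure lasted 24 hours; activity in either direction was referenced to DMSO.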

Assay [19] has as its target Hypoxia-inducible factor 1-alpha (Homo sapiens) (UniProt Q16665). Description: ATG_HIF1a_CIS: Attagene CIS-FACTORIAL HepG2 Assay for human Hypoxia Inducible Factor 1 (HIF1A) (AID 2282951). To be noted: HepG2 Attagene cis-factorial HIF1a reporter transcription; actives raise or lower the signal. The method in brief:
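Measures endogenous transcription-factor activity through cis-regulated reporter mRNA in HepG2. Cells dosed 24 h; transcripts quantified by RT-PCR with 6-FAM-labelled products separated by capillary electrophoresis; DMSO serves as negative control.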

Several values for one entry are separate records, joined by “and”; a condition that tells them apart may be missing. Identical values can stand only once. A structure can be active in one record and inactive in another. Activity calls are given as the source filed them. Rule for the calls: active = hit-call score of the fitted dose curve at least 0.9, where 1 is the maximum; inactive = score below 0.9.

Transcription factor Sp1 (Homo sapiens), sequence (P08047 whole entry, looked up): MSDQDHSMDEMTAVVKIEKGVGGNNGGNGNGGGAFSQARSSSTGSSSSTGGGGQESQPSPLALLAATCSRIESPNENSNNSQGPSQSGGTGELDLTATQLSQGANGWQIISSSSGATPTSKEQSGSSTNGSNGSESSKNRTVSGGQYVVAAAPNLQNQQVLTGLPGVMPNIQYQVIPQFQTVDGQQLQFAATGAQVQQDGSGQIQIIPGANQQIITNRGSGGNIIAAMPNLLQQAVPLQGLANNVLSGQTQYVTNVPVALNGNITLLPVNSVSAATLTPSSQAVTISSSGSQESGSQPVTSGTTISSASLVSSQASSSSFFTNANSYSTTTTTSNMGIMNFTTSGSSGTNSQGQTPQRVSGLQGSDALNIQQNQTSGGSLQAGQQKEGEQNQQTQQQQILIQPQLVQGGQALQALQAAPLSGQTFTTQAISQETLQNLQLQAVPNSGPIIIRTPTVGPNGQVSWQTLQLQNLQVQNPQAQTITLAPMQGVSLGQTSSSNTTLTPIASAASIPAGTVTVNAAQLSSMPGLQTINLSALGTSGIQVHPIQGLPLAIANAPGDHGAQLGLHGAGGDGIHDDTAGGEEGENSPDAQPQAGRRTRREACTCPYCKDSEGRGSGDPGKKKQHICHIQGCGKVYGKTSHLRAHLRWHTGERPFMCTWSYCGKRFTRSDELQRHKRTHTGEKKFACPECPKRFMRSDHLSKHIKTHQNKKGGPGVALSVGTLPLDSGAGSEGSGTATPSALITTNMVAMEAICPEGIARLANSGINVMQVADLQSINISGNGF
Bile acid receptor (Homo sapiens), sequence (Q96RI1 whole entry, looked up): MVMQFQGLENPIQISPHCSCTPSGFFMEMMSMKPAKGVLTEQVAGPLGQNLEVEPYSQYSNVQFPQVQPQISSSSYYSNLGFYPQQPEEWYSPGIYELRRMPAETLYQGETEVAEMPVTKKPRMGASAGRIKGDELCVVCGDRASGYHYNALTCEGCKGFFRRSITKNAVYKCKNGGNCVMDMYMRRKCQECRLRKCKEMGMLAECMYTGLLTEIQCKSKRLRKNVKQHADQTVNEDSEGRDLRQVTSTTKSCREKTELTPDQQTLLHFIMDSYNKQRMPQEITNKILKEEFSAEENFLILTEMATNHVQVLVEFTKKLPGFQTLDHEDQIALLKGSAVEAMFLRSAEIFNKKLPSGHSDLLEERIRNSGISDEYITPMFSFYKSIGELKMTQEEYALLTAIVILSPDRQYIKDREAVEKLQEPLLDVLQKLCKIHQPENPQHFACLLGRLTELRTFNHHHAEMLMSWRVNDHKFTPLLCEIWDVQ
Signal transducer and activator of transcription 3 (Homo sapiens), sequence (P40763 whole entry, looked up): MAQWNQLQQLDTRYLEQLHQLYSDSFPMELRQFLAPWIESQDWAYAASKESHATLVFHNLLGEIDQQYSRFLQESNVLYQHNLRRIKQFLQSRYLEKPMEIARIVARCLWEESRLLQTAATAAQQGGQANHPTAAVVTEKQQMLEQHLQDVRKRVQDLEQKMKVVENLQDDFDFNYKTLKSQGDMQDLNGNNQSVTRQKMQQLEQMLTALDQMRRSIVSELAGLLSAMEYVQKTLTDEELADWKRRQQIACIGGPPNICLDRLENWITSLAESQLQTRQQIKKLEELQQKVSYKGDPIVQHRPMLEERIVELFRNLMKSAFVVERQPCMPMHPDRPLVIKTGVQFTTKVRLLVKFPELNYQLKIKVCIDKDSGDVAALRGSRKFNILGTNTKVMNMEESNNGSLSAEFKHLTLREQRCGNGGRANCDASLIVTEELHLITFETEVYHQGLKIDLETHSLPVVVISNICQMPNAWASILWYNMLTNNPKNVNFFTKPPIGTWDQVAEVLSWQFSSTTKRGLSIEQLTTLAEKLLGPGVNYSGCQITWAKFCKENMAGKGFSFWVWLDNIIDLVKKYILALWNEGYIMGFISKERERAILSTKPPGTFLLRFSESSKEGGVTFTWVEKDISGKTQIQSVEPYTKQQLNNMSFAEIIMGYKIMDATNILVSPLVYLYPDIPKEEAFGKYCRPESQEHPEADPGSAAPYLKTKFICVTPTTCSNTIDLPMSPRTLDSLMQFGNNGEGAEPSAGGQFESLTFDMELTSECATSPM
Heat shock factor protein 1 (Homo sapiens), sequence (Q00613 whole entry, looked up): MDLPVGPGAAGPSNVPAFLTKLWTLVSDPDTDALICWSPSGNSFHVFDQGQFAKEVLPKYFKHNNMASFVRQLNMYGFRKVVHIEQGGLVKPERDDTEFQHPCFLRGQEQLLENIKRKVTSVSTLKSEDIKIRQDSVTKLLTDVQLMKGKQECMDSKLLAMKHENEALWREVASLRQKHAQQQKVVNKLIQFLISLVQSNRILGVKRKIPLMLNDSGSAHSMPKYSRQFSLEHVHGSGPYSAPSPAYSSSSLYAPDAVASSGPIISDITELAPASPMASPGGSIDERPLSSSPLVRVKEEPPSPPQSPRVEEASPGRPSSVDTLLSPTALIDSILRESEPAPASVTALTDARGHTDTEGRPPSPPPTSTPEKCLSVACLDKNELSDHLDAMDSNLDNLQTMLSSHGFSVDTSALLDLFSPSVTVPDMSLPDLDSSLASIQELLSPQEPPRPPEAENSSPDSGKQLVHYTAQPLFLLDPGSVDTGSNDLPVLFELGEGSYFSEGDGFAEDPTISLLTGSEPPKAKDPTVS
Paired box protein Pax-6 (Homo sapiens), sequence (P26367 whole entry, looked up): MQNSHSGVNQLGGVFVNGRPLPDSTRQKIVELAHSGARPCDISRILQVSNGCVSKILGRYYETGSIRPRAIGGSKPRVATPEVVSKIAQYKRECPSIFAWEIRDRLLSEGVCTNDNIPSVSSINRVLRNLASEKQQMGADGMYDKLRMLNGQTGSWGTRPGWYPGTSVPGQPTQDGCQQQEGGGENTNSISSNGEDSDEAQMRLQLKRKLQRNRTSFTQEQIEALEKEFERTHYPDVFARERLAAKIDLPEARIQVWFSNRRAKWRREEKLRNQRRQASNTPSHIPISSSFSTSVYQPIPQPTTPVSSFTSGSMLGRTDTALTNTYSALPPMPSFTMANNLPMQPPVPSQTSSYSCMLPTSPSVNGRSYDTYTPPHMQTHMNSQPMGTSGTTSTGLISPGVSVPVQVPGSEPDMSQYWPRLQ
Hepatocyte nuclear factor 6 (Homo sapiens), sequence (Q9UBC0 whole entry, looked up, the tested form may be a part): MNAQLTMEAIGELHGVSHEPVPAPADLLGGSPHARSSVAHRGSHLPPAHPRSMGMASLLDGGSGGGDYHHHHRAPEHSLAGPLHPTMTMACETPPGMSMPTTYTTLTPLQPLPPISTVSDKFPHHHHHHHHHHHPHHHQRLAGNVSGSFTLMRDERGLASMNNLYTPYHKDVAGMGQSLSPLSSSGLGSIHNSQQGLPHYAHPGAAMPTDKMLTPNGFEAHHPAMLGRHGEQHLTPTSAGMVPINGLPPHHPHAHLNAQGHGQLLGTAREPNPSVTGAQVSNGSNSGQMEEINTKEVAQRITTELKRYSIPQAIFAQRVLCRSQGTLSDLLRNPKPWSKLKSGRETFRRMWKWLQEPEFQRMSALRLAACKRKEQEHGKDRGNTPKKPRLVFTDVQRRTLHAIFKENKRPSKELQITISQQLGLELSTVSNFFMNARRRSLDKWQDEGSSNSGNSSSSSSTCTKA
Hypoxia-inducible factor 1-alpha (Homo sapiens), sequence (Q16665 whole entry, looked up): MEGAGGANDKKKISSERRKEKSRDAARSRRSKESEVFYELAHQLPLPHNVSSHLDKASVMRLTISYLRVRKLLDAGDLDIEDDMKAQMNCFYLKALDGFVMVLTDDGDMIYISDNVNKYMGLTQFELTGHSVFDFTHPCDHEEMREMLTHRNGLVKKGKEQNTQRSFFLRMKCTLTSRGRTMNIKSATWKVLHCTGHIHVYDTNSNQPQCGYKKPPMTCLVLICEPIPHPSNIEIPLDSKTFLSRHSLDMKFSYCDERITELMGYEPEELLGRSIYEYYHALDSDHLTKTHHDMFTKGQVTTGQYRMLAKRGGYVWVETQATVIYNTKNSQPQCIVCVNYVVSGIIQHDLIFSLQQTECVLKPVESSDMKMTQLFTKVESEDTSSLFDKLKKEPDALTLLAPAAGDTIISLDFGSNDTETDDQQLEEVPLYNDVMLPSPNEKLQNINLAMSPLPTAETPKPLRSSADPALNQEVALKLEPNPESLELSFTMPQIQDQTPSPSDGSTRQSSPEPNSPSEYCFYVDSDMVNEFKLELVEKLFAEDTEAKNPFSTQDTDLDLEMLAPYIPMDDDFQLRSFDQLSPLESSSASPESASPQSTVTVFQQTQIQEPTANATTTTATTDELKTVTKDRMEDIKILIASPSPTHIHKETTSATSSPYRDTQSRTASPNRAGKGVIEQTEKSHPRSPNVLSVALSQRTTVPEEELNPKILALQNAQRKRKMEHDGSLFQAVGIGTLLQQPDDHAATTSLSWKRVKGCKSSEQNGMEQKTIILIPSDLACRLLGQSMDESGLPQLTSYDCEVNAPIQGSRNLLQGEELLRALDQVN

Consider `O=C(O)c1ccccc1-n1cc(C(=O)O)c(=O)c2cc(Nc3c(F)cc(F)cc3Cl)c(Cl)cc21`, for which the molecule was classed as inactive in assay [1], in [2], in [3], in [4], in assay [5] and in [6]. Besides, the outcome in [7], in assay [8], in assay [9], in assay [10], in [12] and in assay [13] was inactive. Besides, the outcome in assay [14], in assay [15], in assay [16], in [17] and in assay [18] was inactive. For the same molecule, the AC50 in [11] is 62.3 µM (active).
With `CC/C(=C(/CC)c1ccc(O)cc1)c1ccc(O)cc1`, the half-maximal activity concentration (AC50) in [1] is 15.4 µM (active) and 2.2 µM (active); in [3] it was 11.1 µM (active); in [7], 20 µM (active) and 18.7 µM (active) and 20.2 µM (active); in [8], 15.2 µM (active) [middle of 4 runs]; in assay [10], 14.9 µM (active) and 5.16 µM (active); in [14] it was 11.1 µM (active). Moreover, in assay [15], the AC50 was 18.2 µM (active). The result in [1], in assay [2], in assay [3], in assay [4], in [5] and in assay [6] was inactive. In addition, the outcome in assay [7], in [8], in assay [10], in [14], in [15] and in [16] was inactive. The call in [17] was inactive.
`CN(C)c1ccc(C(=C2C=CC(=[N+](C)C)C=C2)c2ccc(N(C)C)cc2)cc1`: the AC50 in assay [1] was 2.87 µM (active); in [3], 2.28 µM (active); in [4], 2.03 µM (active); in assay [7], 6.63 µM (active); in assay [8], 4.28 µM (active); in assay [9], 5.8 µM (active). The AC50 was 2.19 µM (active) in [11] and 1.69 µM (active) in assay [15]. Besides, the molecule was classed as inactive in [2], in assay [5], in [19], in assay [6], in assay [10] and in assay [12]. Moreover, the result in [14], in [16] and in assay [17] was inactive.

In general, AC50 refers to the concentration at which the activity in the assay is half-maximal.
